Assay outcomes from PubChem BioAssay.
MITF TRPM1 HTS: activators of MITF-driven TRPM1 promoter activity in SK-MEL-5 cells; activation, % at 12.5 µM; AID 588334; 300,000 compounds, 0.75% hits; SK-MEL-5 TRPM1-promoter luciferase, 24 h; % of positive control, neutral wells = 0;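 active = mean activation of at least 80% with every replicate also reaching 80%; inconclusive = mean reaches 80% but some replicate falls short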
Wnt act: activates Wnt/beta-catenin signaling in a reporter cell assay. activator, plate reader. activation, % at 9.35 µM. 300,000 compounds, 1.2% hits. AID 743398; in the data active = activation above about 30%, passing the limit was not always enough; inconclusive = no clear call, values can overlap the other calls
FXN GAA850 act: increases GAA850 frataxin promoter reporter activity; HEK293 lucGAA850 FXN promoter luciferase reporter, 24 h; percent of 10 µM SAHA response; activation, % at 6 µM; 360,000 compounds, 0.56% hits; AID 540364;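 active = activation above the average of all compounds screened plus 3 SD, cutoff fixed separately per campaign, cut at about 7.5% in these data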
esBAF inh: inhibitors of esBAF chromatin remodeling in mouse ES cells | Bmi1-luciferase knock-in reporter, 24 h; 100% = twice the neutral-well signal | reporter increase, % at 12.5 µM | 350,000 compounds, 2% hits; in the data active = activation above about 40%; inconclusive = no clear call, values can overlap the other calls;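 note: a rise in the Bmi1 reporter signal indicates esBAF inhibition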
esBAF Ring1 qPCR: confirmation of esBAF inhibitors: Ring1 de-repression in mouse ESCs; shares compounds with esBAF inh; mouse ESC E14, Ring1 mRNA RT-qPCR fold change; fold change at 33 µM; 550 tested, under 10 active; AID 743176;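 active = Ring1 gene expression raised more than 2-fold over untreated cells in both replicates at either tested dose; inconclusive = only one replicate above 2-fold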;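 note: Ring1 transcript normalised to actin housekeeping signal by TaqMan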
Fgf4 repress: esBAF inhibition confirmed by Fgf4 repression. mouse ESC E14, Fgf4 mRNA qPCR fold change; stronger effect = lower value. 550 compounds, 4% hits. shares compounds with esBAF inh. Fgf4 expression fold change at 33 µM;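 active = Fgf4 expression under 0.8 fold of control in both repeat measurements at one or both tested doses; inconclusive = under 0.8 fold in just a single repeat measurement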;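 note: Fgf4 transcript normalised to actin in duplex TaqMan qPCR; cells exposed to compound for 24 h before lysis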
Bmi1 derepress: confirmation of esBAF inhibitors: Bmi1 de-repression in mouse ESCs; shares compounds with esBAF inh; mouse ESE14 ES cells, Bmi1 mRNA qPCR fold; stronger effect = higher value; fold change at 33 µM; 550 tested, under 10 active;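 active = Bmi1 expression fold change above 6 at either tested concentration, seen in replicate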;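 note: higher fold means more Bmi1 de-repression and stronger esBAF inhibition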
A549 cytotox: A549 cell cytotoxicity. 550 tested, under 10 active. AID 743188. shares compounds with esBAF inh. cell viability change % (negative = cytotoxic), % at 25 µM, hits read low. plate reader; call rule not given here
HepG2 cytotox SP: kills or reduces viability of HepG2 cells; shares compounds with esBAF inh; HepG2 cytotoxicity, plate reader; stronger effect = lower value; activity change, negative = inhibition, % at 25 µM; 550 compounds, 4% hits; AID 743189; in the data active = activity change below about -50%
HEK293 cytotox SP: cytotoxicity in HEK293 cells. shares compounds with esBAF inh. plate reader. activity change, negative = inhibition, % at 25 µM, hits read low. 550 compounds, 3% hits. AID 743190; in the data active = activity change below about -38%, passing the limit was not always enough
A number is an active result; . = inactive; ? = inconclusive; / = no result shown. This is a sample that favours compounds with a hit; in the whole collection about 2.8% have one here.

SMILES | MITF TRPM1 HTS | Wnt act | FXN GAA850 act | esBAF inh | esBAF Ring1 qPCR | Fgf4 repress | Bmi1 derepress | A549 cytotox | HepG2 cytotox SP | HEK293 cytotox SP
Clc1ccc(C=NN2CCCCCC2)cc1 | . | ? | . | 81.8 | . | . | . | . | . | .
CS(=O)(=O)c1ccccc1C(=O)Nc1ccc(-c2nc3ccccc3[nH]2)cc1 | . | . | . | 57.5 | . | . | . | . | . | .
COc1cccc(C(=O)/C=C2\NCCc3cc(OC)c(OC)cc32)c1 | . | . | . | . | / | / | / | / | / | /
CO[C@H]1CN(C)C(=O)c2cc(NC(=O)Nc3cc(F)ccc3F)ccc2OC[C@@H](C)N(C(=O)c2ccccn2)C[C@@H]1C | / | / | / | . | / | / | / | / | / | /
C[C@@H]1CN([C@@H](C)CO)C(=O)c2cc(NC(=O)Nc3ccc(F)cc3)ccc2O[C@@H](C)CCCCO[C@@H]1CN(C)C(=O)c1ccccc1 | / | / | / | . | / | / | / | / | / | /
CCC(C)(C)NC(=S)Nc1ccc(-c2nc3ccc(C)cc3s2)cc1 | . | . | . | / | / | / | / | / | / | /
Cn1c(COc2ccccc2)nc2ccccc21 | / | 42.3 | . | 57.2 | . | . | . | . | . | .
COc1ccc(Cn2nnnc2CN(Cc2cc3ccc(C)cc3[nH]c2=O)C2CCCC2)cc1 | . | / | . | . | / | / | / | / | / | /
CC(=O)c1sc(Nc2ccc(Oc3ccccc3)cc2)nc1C | / | . | / | 77 | . | . | . | . | . | .
Cc1oc(-c2ccoc2)nc1CN(CC1CCC(=O)N1)C(C)C (configuration not stated) | . | . | . | . | / | / | / | / | / | /
Cc1ccc(CNC(=O)C2CCC(=O)N(CCc3ccc(Cl)cc3)C2)cc1 (configuration not stated) | . | . | . | 56 | . | . | . | . | . | .
Cc1csc(Nc2nc(N)c(C(=O)Nc3ccccc3)o2)n1 | 93 | . | . | 52 | . | . | . | . | . | .
C[C@@H]1CCCCO[C@@H](CN(C)C(=O)Nc2ccc3c(c2)OCO3)[C@H](C)CN([C@H](C)CO)C(=O)c2cc(NC(=O)Nc3ccccc3)ccc2O1 | / | / | / | . | / | / | / | / | / | /
CN(C)S(=O)(=O)c1ccc(C(=O)Nc2ccc3c(c2)CCC3)cc1 | . | . | . | 74.7 | . | . | . | . | . | .
C[C@@H]1CN([C@H](C)CO)C(=O)Cc2cc(NS(=O)(=O)c3ccccc3)ccc2O[C@H]1CN(C)C(=O)NC1CCCCC1 | / | / | / | . | / | / | / | / | / | /
CC(C)Cc1ccc(-c2ccc3nccn3c2)cc1 | / | . | . | 66.5 | . | ? | . | . | . | .
COc1cccc(Nc2cc(C)c3ccccc3n2)c1 | . | . | . | 66 | . | . | . | . | . | .
C[C@@H]1CN([C@H](C)CO)C(=O)c2cc(C#CC3(O)CCCC3)cnc2O[C@H]1CN(C)C(=O)CC1CC1 | / | / | / | . | / | / | / | / | / | /
C=CCN(C(=O)CC(NC(C)=O)c1ccccc1)c1nc(-c2ccc(S(C)(=O)=O)cc2)cs1 (configuration not stated) | . | . | . | 78 | . | . | . | . | . | .
COc1ccc(C(=O)NCCS(=O)(=O)NCCc2ccccc2)cc1 | . | . | . | 56 | . | . | . | . | . | .
COC(=O)c1c(-c2ccccc2OC)sc2ccccc12 | . | . | . | . | / | / | / | / | / | /
CC(C)(O)c1cc2ccc(C#Cc3ccsc3)cc2c(=O)o1 | . | . | . | 71 | . | . | . | . | . | .
Cc1ccc(OCc2cc(C(=O)NC(C)Cc3cccnc3)no2)cc1C (configuration not stated) | . | . | . | 71.6 | . | . | . | . | . | .
COc1ccccc1CCC(=O)Nc1nc2ccccc2[nH]1 | . | 31 | . | 61 | . | 0.38 | 6.9 | . | . | .
COc1cc(-c2ccc3oc(-c4ccsc4)cc3c2)cc(OC)c1OC | . | . | . | . | / | / | / | / | / | /
SMILES | MITF TRPM1 HTS | Wnt act | FXN GAA850 act | esBAF inh | esBAF Ring1 qPCR | Fgf4 repress | Bmi1 derepress | A549 cytotox | HepG2 cytotox SP | HEK293 cytotox SP
COc1ccc(CCNC(=O)c2cc(-c3ccccc3OC)on2)cc1OC | . | / | . | . | / | / | / | / | / | /
O=C(Nc1cccc(O)c1)c1ccc(Br)cc1 | . | / | . | 57 | . | . | . | . | . | .
CN(C)CCCNc1oc(-c2ccc(Cl)cc2)nc1C#N | . | / | . | . | / | / | / | / | / | /
CC(=O)Nc1nc(-c2ccc(-c3ccccc3)cc2)cs1 | / | 40.1 | . | 67.6 | . | . | . | . | . | .
O=C(COc1ccc(/C=N/NC(=O)c2cc3ccccc3o2)cc1Br)Nc1ccccc1 | . | / | . | ? | . | ? | . | -121 | -75 | -121
COc1ccc(S(=O)(=O)N(C)C[C@H]2OCc3cn(nn3)CCCC(=O)N([C@@H](C)CO)C[C@H]2C)cc1 | / | / | / | . | / | / | / | / | / | /
COc1ccc(-c2ccc3c(c2)[C@H]2[C@H](CCN2S(=O)(=O)c2ccc(OC)cc2)[C@@H](CO)N3)cc1 | / | / | / | . | / | / | / | / | / | /
CC(=O)Nc1ccc(NC(=O)c2ccccc2F)cc1 | / | . | . | . | / | / | / | / | / | /
ClCCn1cnc2c(SCc3ccccc3)ncnc21 | 138 | . | . | 59 | . | ? | . | . | . | -53
c1ccc(-c2cn3ccccc3n2)cc1 | . | . | . | . | / | / | / | / | / | /
O=C(c1cccs1)N1CCN=C1SCc1ccccc1 | . | . | . | / | / | / | / | / | / | /
Cn1cnnc1Sc1nc2ccccc2nc1NS(=O)(=O)c1ccccc1 | . | . | . | . | / | / | / | / | / | /
C=CCNc1nc(NCc2cccc(OC)c2)c2sc(-c3ccccc3)cc2n1 | / | . | . | 71 | 3.7 | 0.3 | 17 | . | . | -66
C[C@@H]1CCCCO[C@@H](CN(C)Cc2ccc(C(=O)O)cc2)[C@@H](C)CN([C@H](C)CO)C(=O)c2cc(NC(=O)Nc3ccccc3)ccc2O1 | / | / | / | . | / | / | / | / | / | /
CCc1cc2c(=O)[nH]c(N3CCCC3)nc2s1 | . | . | . | / | / | / | / | / | / | /
O=C(/C=N/NC(=O)c1ccc(Cl)cc1Cl)c1ccccc1 | . | 49.1 | . | 59.1 | . | . | . | . | . | .
COc1ccc(C2=NN(C(=O)c3ccncc3)C(c3ccccc3O)C2)cc1 (configuration not stated) | . | . | . | . | / | / | / | / | / | /
COc1ccc2c(CN(C)Cc3ccccc3)cc(=O)oc2c1 | / | . | / | 57 | . | . | . | . | -65 | .
Cc1noc(C)c1C(=O)Nc1nc2ccccc2s1 | . | . | . | 72 | . | . | . | . | . | .
